Screening data from PubChem.
The list is not random: actives were taken first. Their share in the collection is about 1.7%.
H9c2 TAG inh: inhibitors of triacylglycerol accumulation; H9c2 cells, Nile Red lipid (TAG) fluorescence; cells loaded with 200 µM oleic acid; inhibition, % at 12.5 µM; 230,000 compounds, 0.66% hits; AID 651582;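 active = pattern-corrected inhibition of lipid staining of at least 50% with the nuclear-stain viability signal not falling by more than 50%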;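 also: 0% = DMSO wells and 100% = triacsin C control wells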
MIN6 prolif: induces beta-cell replication in MIN6 cells. 330,000 compounds, 0.29% hits. MIN6 cells proliferation, ATPlite luminescence, 48 h; cells starved in 0.2% serum; 100% = growth in 10% serum. AID 2380. proliferation, % at 10 µM;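 active = compounds whose signal lies at least 3.5 SD above the mean of all wells on their plate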;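 also: 0% = DMSO-treated cells in low-serum medium and 100% = 10% serum control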
CHT inh: inhibits the human high affinity choline transporter; Q9GZV3; CHT-expressing cells, membrane potential dye, choline response; stronger effect = lower value; B-score at 10 µM; AID 488975; 310,000 compounds, 0.86% hits;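 active = B-score over 3 SD under the library average, and starting fluorescence ratio not unusually high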;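 also: choline stimulus applied at its EC90 after an EC20 pre-addition; B-score computed on integrated fluorescence ratio after choline addition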
Target sequence (Q9GZV3 whole entry, looked up): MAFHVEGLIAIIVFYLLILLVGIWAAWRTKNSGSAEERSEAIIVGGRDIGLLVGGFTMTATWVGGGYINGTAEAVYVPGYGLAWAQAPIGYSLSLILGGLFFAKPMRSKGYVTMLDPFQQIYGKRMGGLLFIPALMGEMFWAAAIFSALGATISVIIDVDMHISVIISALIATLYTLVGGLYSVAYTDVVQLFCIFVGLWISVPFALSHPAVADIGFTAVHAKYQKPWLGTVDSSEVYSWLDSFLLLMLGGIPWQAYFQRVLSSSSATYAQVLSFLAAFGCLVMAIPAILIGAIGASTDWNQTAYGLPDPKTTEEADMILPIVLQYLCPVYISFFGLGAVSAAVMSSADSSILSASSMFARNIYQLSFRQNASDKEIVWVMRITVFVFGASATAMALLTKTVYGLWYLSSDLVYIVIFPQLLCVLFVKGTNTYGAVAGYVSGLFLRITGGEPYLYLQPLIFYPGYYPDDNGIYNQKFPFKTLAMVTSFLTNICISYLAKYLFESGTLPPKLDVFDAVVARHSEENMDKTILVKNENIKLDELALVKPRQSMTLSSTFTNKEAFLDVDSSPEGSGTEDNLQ
CHT allo act: allosteric activators of human choline transporter CHT | CHT-expressing cells, membrane potential dye, choline EC20; stronger effect = higher value; LV-AA mutant CHT in HEK293 cells | 310,000 compounds, 0.49% hits | AID 488977 | Q9GZV3 | B-score at 10 µM;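 active = initial fluorescence not abnormally high and integrated response B-score, plate-corrected, over 3 SD above library mean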
TAG conf: confirmation of triacylglycerol accumulation inhibitors; inhibition, % at 12.5 µM; shares compounds with H9c2 TAG inh; H9c2 lipid accumulation, Nile Red fluorescence; cells loaded with 200 µM oleic acid; 990 compounds, 71% hits;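 active = mean inhibition across replicates of 40% or more; inactive = mean inhibition below 40%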;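 also: plate controls were DMSO only wells for no effect and Triacsin C treated wells for full effect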
Starred values were filed as active, the others as inactive; i = inactive; . = no result shown; ! = not active in a repeat.

SMILES	H9c2 TAG inh	MIN6 prolif	CHT inh	CHT allo act	TAG conf
COc1ccccc1-c1cc(NC=O)c2ncc(-c3cccc(C(=O)N(C)C)c3)n2c1	58.8*	.	.	.	68.2*
O=[N+]([O-])c1ccc(Nc2nc(N/N=C\c3ccc4c(c3)OCO4)nc(N3CCCCC3)n2)cc1	66.4*	-4.6	i	i	37.0
C[C@@]12C(=O)Nc3ccc(Br)cc3C(=O)N1[C@H]1c3cc(Cl)ccc3OC[C@@H]1[C@@H]2c1ccccc1	52.1*	-8.5	i	i	63.7*
CN(C)CCCn1c(SCC(=O)Nc2nc(-c3cccc(Br)c3)cs2)nc2ccccc2c1=O	79.1*	-7.6	i	i	66.7*
CCOc1ccc(OCC)c(NC(=O)CN(c2ccc(C)cc2)S(=O)(=O)c2c(C)noc2C)c1	52.8*	0.0	i	i	46.4*
Clc1cccc(Cl)c1/C=N/Nc1c(Cl)cncc1Cl	-0.2	-1.6	i	i	.
CCC1=Nc2cc(C(=O)NCCCOC)ccc2Sc2ccccc21	61.0*	-2.9	i	i	44.6*
COc1cc(CCCN2CCNC[C@@H]2c2ccccc2)cc(OC)c1OC	85.5*	-2.1	.	.	6.4
COc1ccccc1NC(=O)COC(=O)Cc1cccs1	-2.0	-1.7	i	i	.
COC(=O)c1cc([N+](=O)[O-])c(-n2ccnc2)c([N+](=O)[O-])c1	7.3	-4.7	i	i	.
N#CC12CCCCC1CC1CCCCC1(C#N)N2N (centres undefined)	3.0	-0.4	i	i	.
Oc1ccc(N2CCN(Cc3cc4c(cc3Br)OCCO4)CC2)cc1	.	0.0	i	i	.
Cc1ccc(C)c(NC(=S)NCC(c2ccccc2)N(C)C)c1 (centres undefined)	-9.1	-2.3	i	i	.
CCCCCCN1CC(=O)N2Cc3[nH]c4ccccc4c3C[C@H]2C1=O	.	-1.6	i	i	.
C[C@@H]1CN([C@H](C)CO)C(=O)CCCn2nncc2CO[C@H]1CN(C)Cc1ccccc1C(F)(F)F	4.4	.	.	.	.
CC(C)COc1ccc(C(=O)Nc2scc(-c3ccc(Cl)cc3Cl)c2C(N)=O)cc1	59.9*	-4.4	i	i	39.3
CSc1nc(N(C)NC(=O)c2ccc(Cl)cc2)c2ccccc2n1	64.9*	-6.1	i	i	66.2*
CCN(CC)S(=O)(=O)c1ccc(Cl)c(C(=O)N2CCc3ccccc32)c1	-16.9	1.3	i	i	.
COc1cccc(-c2cc(=O)c3cc(NC(C)=O)ccc3[nH]2)c1	63.4*	-5.3	i	i	33.9
COc1ccccc1[C@H]1C(c2cccc(C)c2)=NN(c2ccccc2)[C@@H]1CO	72.2*	.	.	.	15.1
CSc1ccc2c(c1)N(CCC1CCCCN1C)c1ccccc1S2 (centres undefined)	85.1*	-7.9	i	i	59.4*
CC(C)CNc1nc(N)c([N+](=O)[O-])c(NC2CCCCC2)n1	.	-0.1	i	i	.
CCCCNC(=O)c1cnc(Cc2c[nH]c3ccccc23)c(I)c1	65.5*	.	.	.	15.2
CC(=O)O[C@H]1C[C@@]2(C)[C@@H](C[C@@H](O)[C@H]3[C@@]4(C)CC[C@@H](O)[C@@H](C)[C@@H]4CC[C@@]32C)/C1=C(\CCC=C(C)C)C(=O)O	60.6*!	-7.9	i	i	55.6*
CSc1ccc(/C=C/C(=O)c2ccc(NC(=O)Cc3ccccc3)cc2)cc1	59.1*	-5.7	i	i	22.1
SMILES	H9c2 TAG inh	MIN6 prolif	CHT inh	CHT allo act	TAG conf
Cc1cc(C(=O)Nc2ccc(F)c(Cl)c2)on1	.	0.7	i	i	.
COc1cccc(NC(=O)C2CCC(CNS(=O)(=O)c3cccc4cccnc34)CC2)c1 (centres undefined)	.	-5.1	i	i	.
Cc1cc(O)c(C2=Nc3ccccc3SC(c3ccc(Cl)cc3)C2)c(=O)o1 (centres undefined)	8.8	0.0	i	i	.
CC1CCCCN1CCCNc1ccc(C(CC(N)=O)NC(=O)Cc2cccc3ccccc23)cc1[N+](=O)[O-] (centres undefined)	-4.8	-3.3	i	i	.
C#CCN(C[C@H]1[C@H](OC(=O)NCCCCCC)[C@H](OC(=O)NCCCCCC)C[C@@H](C(=O)OC)[C@H]1C(=O)OC)S(=O)(=O)c1ccc(C)cc1	80.1*	.	.	.	87.7*
O=C1c2ccccc2C(=O)c2c1ccc(C(=O)N1CCCCC1)c2NCCO	82.7*	1.1	i	i	83.4*
CCC(C)(C(=O)NC1CCCC1)N(Cc1ccco1)C(=O)c1ccccn1 (centres undefined)	-1.3	3.5	i	i	.
CC(C)(C)OC(=O)N[C@H]1C=C[C@@H](OC(=O)CC(=O)OCC(F)(F)F)C1	4.9	.	.	.	.
COc1ccc(NS(=O)(=O)c2cc([N+](=O)[O-])ccc2N/N=C/c2c(C)[nH]c3ccccc23)cc1	-47.4	.	.	.	.
COc1ccccc1-c1cc(C(F)(F)F)nc(S(=O)(=O)CCCC(=O)NC(C)C)n1	65.8*	-3.4	i	i	89.9*
O=C(c1cc(F)c(F)c(F)c1F)N1CCN(Cc2ccc3c(c2)OCO3)CC1	.	-2.0	i	i	.
Cc1ccc(N2C(=O)C3CC(c4ccccc4)=C4C5C=CC(C6C(=O)N(c7ccc(C)cc7C)C(=O)C56)C4C3C2=O)c(C)c1 (centres undefined)	51.1*	-4.1	i	i	53.2*
COc1ccc(S(=O)(=O)N2CCCCC2c2cc(C(=O)Nc3ccc4c(c3)OCO4)no2)cc1 (centres undefined)	41.7	.	.	.	.
C#CCN(C[C@@H]1[C@@H](OC(=O)NCC2CCCCC2)[C@@H](OC(=O)NCC2CCCCC2)CN(C(=O)OC(C)C)N1C(=O)OC(C)C)S(=O)(=O)c1ccc(C)cc1	50.6*	.	.	.	61.2*
CC(=O)c1ccc(-c2cnc3c(NC=O)cc(-c4ccc(C(=O)NC5CC5)cc4)cn23)cc1	54.3*	.	.	.	51.5*
Cc1cc([N+](=O)[O-])nn1CC(=O)NCc1nc2ccccc2[nH]1	-5.8	3.2	i	i	.
O=C(Cn1cc[n+](CC(=O)c2ccc(Cl)cc2Cl)c1)c1ccc(Cl)cc1Cl	60.1*	-2.8	i	i	44.2*
CC1(C)CC(=O)C2=C(C1)NC(SCC(=O)Nc1ccccc1)=C(C#N)C21CCCCC1	58.5*	-3.8	i	i	30.9
NC(=O)c1cc([N+](=O)[O-])c(Cl)cc1NCc1ccccn1	.	-8.8	i	i	.
CCOC(=O)C1CCCCN1C(=O)c1cc2ccc(OC)cc2c2cc(OC)c(OC)cc12 (centres undefined)	54.4*	.	.	.	24.8
O=C(Cc1ccc(Cl)cc1)NNC(=O)C1CC=CCC1C(=O)O (centres undefined)	-5.9	3.1	i	i	.
Cc1ccc(NC(=O)c2ccc(Cl)c(S(=O)(=O)NCC3CCCO3)c2)c(O)c1 (centres undefined)	-10.6	2.6	i	i	.
CSc1nc(N(C)NC(=O)c2ccccc2)c2ccccc2n1	57.0*	-2.8	i	i	61.5*
CCCNC(=O)c1ccccc1NC(=O)COc1cccc2c1OC(C)(C)C2	-5.5	4.9	i	i	.
